Screening data from PubChem BioAssay.
GPR151 activ: activators of human GPR151, primary screen, cell-based, PathHunter beta-arrestin, luminescence; G-protein coupled receptor 151 (Homo sapiens), Q8TDV0; PathHunter beta-arrestin GPR151 cells; activation, % at 11.2 µM; 1% of 650,000 active; AID 1508602, 2020; in the data active = activation above about 4.9%;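 note: 0% = median of compound wells and 100% = cells with positive control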
Target sequence (Q8TDV0 whole entry, looked up): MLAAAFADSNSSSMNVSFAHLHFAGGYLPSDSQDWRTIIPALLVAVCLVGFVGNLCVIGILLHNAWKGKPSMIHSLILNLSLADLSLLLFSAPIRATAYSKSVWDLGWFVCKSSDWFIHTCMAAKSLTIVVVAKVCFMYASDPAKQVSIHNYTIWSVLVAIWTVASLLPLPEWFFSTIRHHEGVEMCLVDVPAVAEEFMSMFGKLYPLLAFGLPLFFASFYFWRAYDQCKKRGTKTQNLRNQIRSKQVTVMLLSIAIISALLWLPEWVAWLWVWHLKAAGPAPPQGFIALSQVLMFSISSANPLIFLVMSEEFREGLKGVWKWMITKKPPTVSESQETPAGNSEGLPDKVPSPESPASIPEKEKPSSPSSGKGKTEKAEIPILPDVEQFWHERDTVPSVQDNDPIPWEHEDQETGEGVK
MITF inh: MITF inhibitors, primary screen, biochemical, AlphaScreen, human | AlphaScreen MITF homodimerization, bead proximity signal | inhibition, % at 2.6 µM | AID 1259374, 2018 | 0.91% of 650,000 active | Microphthalmia-associated transcription factor (Homo sapiens), O75030; in the data active = inhibition above about 50%;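 note: 0% = vehicle wells with protein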
TEAD-YAP block: TEAD-YAP interaction inhibition, primary screen, TEAD-YAP interaction inhibitor project, luminescence, HEK-TIYL cells; TEAD-Gal4/YAP UAS-luciferase luminescence; inhibition, % at 9.12 µM; 1.4% of 640,000 active; in the data active = inhibition above about 32%;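 note: 0% = median of test compound wells and 100% = reference inhibitor wells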
FBW7 activator: FBW7 E3 ligase activators, primary screen, biochemical, AlphaScreen, human; F-box/WD repeat-containing protein 7 (Homo sapiens), Q969H0; AlphaScreen FBW7–phospho-cyclin E peptide binding, activator screen; normalized activity (activation), % at 26.1 µM; 0.13% of 650,000 active; AID 1259310, 2017; in the data active = normalized activity above about 1.9%;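 note: purified mutant Fbw7 with reduced substrate affinity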
MITF confirm: MITF inhibitors, retest of hits, confirmation, biochemical, AlphaScreen, triplicate. shares compounds with MITF inh. AlphaScreen MITF homodimerization, biotin/His-MITF beads. inhibition, % at 2.6 µM. 16% of 4,700 active;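 active = inhibition above a cutoff derived from the DMSO control wells, cut at about 28% in these data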;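 note: 0% = MITF dimer wells with DMSO only; inhibitors lower the bead chemiluminescence by keeping MITF from dimerizing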
AlphaScreen DR: AlphaScreen optical interference compounds, dose response, counter-screen, biochemical, HTS; shares compounds with MITF inh; AlphaScreen optical interference counterscreen, cell-free; IC50, µM; 6% of 480 active; AID 1259373, 2018; call rule not given here
AlphaScreen intf2: AlphaScreen optical interference compounds, counter-screen for MITF inhibitor project, biochemical, triplicate. shares compounds with MITF inh. LysRS AlphaScreen counterscreen, signal interference. inhibition, % at 2.6 µM. 7.6% of 4,700 active;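 active = inhibition above a cutoff derived from the DMSO control wells, cut at about 30% in these data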
* = called active by the depositor; . = not tested or not shown. Shown are actives, neighbours in structure and some others; about 3.5% of the full set was active somewhere.

SMILES | GPR151 activ | MITF inh | TEAD-YAP block | FBW7 activator | MITF confirm | AlphaScreen intf2 | others
Cc1nc(N2CCCC2)c2cc(C)sc2n1 | 1.2 | -5.1 | -9.3 | -0.1 | . | .
O=C1CCC(CCNCc2cccnc2)N1CC1(c2ccccc2)CCOCC1 (stereo unspecified) | 0.4 | 0.8 | 0.1 | 0.1 | . | .
C=CCc1cccc(C)c1OCCN1CCOCC1 | 0.0 | 85.7* | -1.6 | -0.2 | 8.2 | 6.0
COc1cccc(CN2CCN(S(=O)(=O)c3ccccc3)CC2)c1OC | 0.0 | -1.9 | -4.3 | -0.1 | . | .
CCn1nc(C(=O)Nc2cc(C)nn2-c2nc3ccccc3s2)cc1C | -0.2 | 1.3 | 13.2 | -0.2 | . | .
CCc1c(C)sc2ncn(C3CCN(C(=O)CCn4nc(C)cc4C)CC3)c(=O)c12 | 1.1 | 4.8 | 0.6 | -0.1 | . | .
CCC(Sc1nc2cc3c(cc2c(=O)n1CCCCCC(=O)NCc1ccc2c(c1)OCO2)OCO3)C(=O)NCc1ccco1 (stereo unspecified) | -0.4 | -0.4 | -0.1 | 0.2 | . | .
O=C(CNCCc1ccccc1)NCc1ccc2c(c1)OCO2 | -0.1 | 73.3* | -0.7 | 0.6 | 8.9 | 13.9
O=C(O)c1cc(S(=O)(=O)NCc2ccc(F)cc2)ccc1O | 2.3 | 24.7 | 6.7 | 0.0 | . | .
CCCc1nnc2sc(NC(=O)c3ccc(OC)c(OC)c3)nn12 | 2.6 | 8.2 | -4.1 | 0.2 | . | .
CCN1CCN(C(c2nnnn2Cc2ccc(F)cc2)C(C)C)CC1 (stereo unspecified) | 0.2 | 1.0 | -2.4 | 0.1 | . | .
COc1ccccc1NC(=O)CC(NCc1ccccn1)C(=O)O (stereo unspecified) | 1.5 | 100.0* | -6.4 | -0.4 | 106.0* | 100.3*
COc1ccc(CN2CCN(Cc3ccc(OC)c(Br)c3)CC2)cc1 | -0.5 | 62.2* | 9.8 | -0.1 | 14.0 | -3.0
Cc1cccc(CN2CCN(CC3CC=CCC3)CC2)c1 (stereo unspecified) | 1.2 | 67.0* | -2.0 | 0.0 | -100.9 | -4.0
Fc1cnc(N/N=C/c2ccc(Cl)cc2Cl)nc1N1CCOCC1 | -1.5 | -12.6 | -29.4 | -0.9 | . | .
CCOc1ccc(NS(=O)(=O)c2cccc(F)c2)cc1 | -0.2 | -10.1 | -1.9 | -0.2 | . | .
COc1ccc(CN2CCN(Cc3ccccn3)CC2)c(OC)c1OC | -0.2 | 58.7* | -7.3 | 0.0 | 11.6 | 17.5
Cn1c(-c2ccc3c(c2)OCO3)cnc1NCc1cccc(F)c1 | -0.4 | 54.5* | -29.6 | 0.1 | -16.4 | -6.3
CN(C)CCCN(CCCN(C)C)Cc1ccc(C(F)(F)F)cc1 | -0.4 | 53.6* | -1.7 | -0.1 | -9.3 | 0.3
Cc1cccc(N2CCN(C(=O)c3cccn4c(=O)c5cc(Cl)ccc5nc34)CC2)c1C | -1.6 | 7.3 | 1.9 | 1.0 | . | .
CCOc1ccc(CN2CCN(C(=O)c3cccs3)CC2)cc1 | -0.7 | 59.9* | 8.4 | -0.1 | 9.4 | 14.0
COc1ccc(-c2cc(C(F)(F)F)n3nc(C(=O)Nc4cc(C)cc(C)c4)cc3n2)cc1 | -0.7 | 10.1 | 14.2 | 1.0 | . | .
COCCn1c(SCC(=O)N2c3ccccc3NC(=O)C2(C)C)nc2ccccc21 | 0.1 | -1.0 | -1.4 | 0.2 | . | .
CCOC(=O)c1c(NC(=O)CC)sc2c1CC(C)(C)OC2 | -0.9 | -1.9 | -3.8 | -0.1 | . | .
CCOC(=O)c1ccc(NC(=O)/C(=C/c2cccc(Br)c2)NC(=O)c2ccco2)cc1 | -1.2 | -4.6 | 13.2 | 0.1 | . | .
SMILES | GPR151 activ | MITF inh | TEAD-YAP block | FBW7 activator | MITF confirm | AlphaScreen intf2 | others
c1cncc(CNc2nc(NCc3cccnc3)c3ncn(-c4ccsc4)c3n2)c1 | -0.4 | 4.9 | -16.4 | 0.3 | . | .
CCC(CC)C(=O)Nc1nnc(SCC(=O)NC2CCCC2)s1 | 0.0 | 60.8* | 3.3 | -0.1 | 1.3 | 11.2
COc1ccc(OC)c(CNn2c(C)nc3ccccc3c2=O)c1 | 0.0 | -6.7 | -5.2 | -0.1 | . | .
COc1cc(C(=O)Nc2ccccc2-c2nnn(CC(N)=O)n2)cc(OC)c1OC | 0.3 | 2.8 | 9.5 | 0.0 | . | .
Cn1c(-c2cccc([N+](=O)[O-])c2)cnc1NCc1cccc([N+](=O)[O-])c1 | -1.0 | 37.6 | 7.5 | -0.3 | . | .
CN1CCC(N(C)CC(O)COC(c2ccc(F)cc2)c2ccc(F)cc2)CC1 (stereo unspecified) | -0.5 | 60.1* | 3.4 | -0.2 | -11.5 | 3.5
CCOc1ccccc1OCCOCCN1CCN(Cc2ccccc2)CC1 | 0.9 | 84.7* | 5.0 | 0.3 | 16.5 | 20.0
CCN1CCN(CCCCOc2cccc(C(C)=O)c2)CC1 | 1.0 | 59.3* | -6.8 | -0.3 | 10.2 | 18.1
CCCCOC(=O)c1cccc(NC(=S)NC(=O)c2ccc(C)cc2)c1 | -0.3 | 0.4 | -10.6 | 0.2 | . | .
Cc1ccc(NC(=O)CN(C)CC(=O)Nc2ccccc2Oc2ccccc2)cc1 | -0.8 | 91.0* | 6.3 | -0.3 | 2.6 | 7.1
COCCOCC(O)CN1CCN(c2ccc(C)cc2)CC1 (stereo unspecified) | 1.4 | 51.7* | -6.7 | -0.1 | 4.0 | 1.3
CC(C)(c1ccccc1)c1ccc(OCCCN2CCNCC2)cc1 | 0.2 | 58.1* | 5.5 | -0.4 | -4.9 | 2.6
Cc1ccc(S(=O)(=O)Nc2cc(C(=O)N3CCOCC3)ccc2N2CCCCC2)cc1 | 0.3 | -3.7 | 1.8 | -0.2 | . | .
COc1ccc(OC)c(CN2CCN(Cc3ccc(SC)cc3)CC2)c1 | -0.3 | 76.0* | 5.0 | -0.3 | 13.7 | 17.6
CC(C)CC1NC(=O)N(CC(=O)Nc2ccc(C(F)(F)F)cc2)C1=O (stereo unspecified) | 1.4 | 9.3 | -4.0 | 0.5 | . | .
O=C(Nc1ccc(C(O)(C(F)(F)F)C(F)(F)F)cc1)c1ccccc1 | -0.5 | 10.2 | -95.8 | 0.0 | . | .
CCOC(=O)C1CCN(Cc2ccc(OC)cc2OC)CC1 | 1.9 | 23.8 | 5.6 | 0.0 | . | .
CCOc1ccc(CN2CCC(N3CCN(C)CC3)CC2)cc1 | -1.4 | 69.7* | -0.6 | 0.2 | -4.1 | -6.5
N/C(=N\OC(=O)c1cccc2ccccc12)c1nonc1N | -1.5 | 10.9 | -3.8 | 0.7 | . | .
Cc1cccc(Nc2nc(-c3ccc(O)cc3)cs2)c1 | -1.3 | 67.2* | -46.0 | -0.2 | 8.1 | 20.8
COc1ccc(CN2CCN(Cc3ccc4c(c3)OCO4)CC2)c(OC)c1OC | 1.3 | 79.0* | 5.8 | -0.1 | 9.5 | 15.5
COC(=O)c1sc(NC(=O)CN2CCCCC2C)c(C(=O)OC)c1C (stereo unspecified) | 2.8 | 58.8* | 2.8 | -0.2 | 0.7 | 0.1
CCCNc1nc(-c2ccc(OC)cc2)nc2c1ncn2Cc1ccc(C(F)(F)F)cc1 | 0.0 | 24.8 | 4.0 | 0.5 | . | .
